Laboratory results from PubChem BioAssay AID686979 (National Center for Advancing Translational Sciences (NCATS), 2013).
Among all 420,000 compounds or so, about 50,000 (12%) were called active. Where a call stands in place of a potency, no number is given. Another 26% or so got no clear call; they are omitted. Calls follow the shape of the dose curve; as a rule, active = well fitted inhibition curve with a large enough effect; inconclusive = small, poorly fitted or top-dose-only effect; inactive = flat fitted curve, though single readings scatter. Only a selection was taken, and actives are over-represented in it overall.

assay: qHTS for Inhibitors of human tyrosyl-DNA phosphodiesterase 1 (TDP1): qHTS in cells in presence of CPT; details: chicken DT40 Tdp1-/-;hTDP1 cells + 20 nM CPT, ATP luminescence, 48 h; series mostly up to 46.2 µM; also: nearly all actives have a fitted effect of over 55% in size
In short: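 Chicken DT40 Tdp1-/- cells stably complemented with human TDP1 were seeded at 400 cells/well in medium containing 20 nM camptothecin, exposed to pin-transferred compounds, and grown at 37 °C for at least 48 hr. Viability was read as ATP luminescence.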
Potency is read from the fitted curve at half-maximal effect.

Structure (SMILES) | Potency
C#CCOCCOCCOCCNc1nc(N2CCN(C(=O)[C@H](CCC(=O)O)n3cc(CN)nn3)CC2)nc(N2CCN(C(=O)[C@H](CCC(=O)O)n3cc(CN)nn3)CC2)n1 | inactive
COc1cccc(CC(=O)Nc2nc(-c3ccc(OC)c(OC)c3)cs2)c1 | inactive
COc1cc(NC(=O)c2ccccc2)c(OC)cc1NC(=O)Cc1ccccc1 | inactive
C=CCn1c(CCNC(=O)c2ccccc2F)nnc1SCC(=O)Nc1ccc(OC)cc1 | inactive
CC(=O)N1CCC2(CCCN(Cc3ccc(C#N)cc3)C2)CC1 | inactive
Cc1cccc(C)c1NC(=O)CN(C)C(=O)CCC(=O)c1ccccc1 | inactive
COc1ccc(OC)c(NC(=O)C2CCCN2S(=O)(=O)c2cccc3nsnc23)c1 (stereo not drawn) | inactive
COc1cc(NC(=O)C2CCN(c3cnccn3)CC2)cc(OC)c1 | inactive
COc1cc(OC)c(NC(=O)c2cc(S(=O)(=O)N3CCCC3)cn2C)cc1Cl | inactive
CCOC(=O)N1CCN(C(=O)c2ccc(S(=O)(=O)c3ccc(C)cc3)c(NC(C)=O)c2)CC1 | inactive
CCOc1ccc(-n2cnc3c(=O)[nH]c(N)nc32)cc1 | inactive
C/C(=N\NC(N)=S)c1ccncc1 | inactive
COc1ccc(/C=N/N(C)C2=NS(=O)(=O)c3ccccc32)cc1OC | inactive
Cc1ccc2c(CC(=O)NCc3cccs3)coc2c1 | inactive
CC1CCc2sc(C(=O)N/N=C/C3CCCCC3)cc2C1 (stereo not drawn) | inactive
O=C(NN=Cc1ccccc1O)NN=Cc1ccccc1O | 4.11 µM (active)
CCOc1ccc(C2/C(=C(/O)c3ccc4c(c3)CC(C)O4)C(=O)C(=O)N2CCCn2ccnc2)cc1 (stereo not drawn) | inactive
NC(=O)C1CCN(C(=O)c2cn(-c3ccccc3)nc2-c2cccnc2)CC1 | inactive
COc1ccc(NC(=O)CCc2nnc3n(CC(C)C)c(=O)c4ccccc4n23)cc1OC | inactive
CC(=O)c1ccc[n+](C(C)CCC(C)[n+]2cccc(C(C)=O)c2)c1 (stereo not drawn) | inactive
O=C(CN1CCCCCC1)Nc1ccc(Cl)cc1F | inactive
COc1cccc(-c2cc(NC(C)=O)c3ncc(-c4cccc(C(C)=O)c4)n3c2)c1 | 23.1 µM (active)
Cc1ccc(NC(=S)N2CCCC(c3ccccc3)=N2)cc1 | inactive
CN1CCN(c2ccc([N+](=O)[O-])c(Sc3nc4ccccc4[nH]3)c2)CC1 | inactive
COc1cccc(-c2coc3cc4oc(=O)c(CC(=O)O)c(C)c4cc23)c1 | inactive
O=S(=O)(c1ccc(Br)cc1)n1ccc2ccccc21 | 13 µM (active)

Structure (SMILES) | Potency
CCOC(=O)C(Cc1ccccc1)NC(=O)CCC(=O)c1ccc(OC)cc1 (stereo not drawn) | inactive
CCN(CC(=O)Nc1c(F)cccc1F)C(=O)CN1c2cccc3cccc(c23)S1(=O)=O | inactive
Cc1nc(C(F)(F)F)ccc1C(=O)N1CCC1(C)C(=O)NS(=O)(=O)c1ccccc1 (stereo not drawn) | inactive
CCCCC(=O)N(C)c1c(CC)nc2c(OCc3ccc(Cl)cc3Cl)cccn12 | 20.6 µM (active)
Nc1nc2ncccn2c1-c1ccccc1 | inactive
CCCCOc1ccc(-c2nnc(-c3ccco3)o2)cc1 | inactive
CCN1CC(CN(C)Cc2nc(-c3ccc(Cl)cc3)no2)CC1=O (stereo not drawn) | 16.4 µM (active)
Cc1cc(N/N=C/c2ccccc2F)c2ccccc2n1 | inactive
Cc1c(NC(=O)c2cccnc2)c(=O)n(-c2ccccc2)n1C | inactive
O=C(O)c1cc(Cl)c(Cl)cc1C(=O)Nc1cccc2ncccc12 | inactive
NC(=O)C1=C[C@@H](c2ccc3c(c2)OCO3)C[C@@H](OCCCCO)O1 | inactive
CCN(CC)C(=O)c1sc(NC(=O)c2ccco2)c(C#N)c1C | inactive
CCCCc1nc2ccc(F)cc2cc1C | inactive
CCc1ccccc1NC(=O)c1cc(-c2ccc3c(c2)OCO3)on1 | inactive
Cc1ccc(S(=O)(=O)N2C[C@H]3C(=O)C[C@@H](c4cccc5ccccc45)N(S(=O)(=O)c4ccc(C)cc4)[C@H]3C[C@H]2c2ccc(Cl)cc2)cc1 | inactive
CCc1ccc([C@@H]2CC(=O)[C@@H]3CN(S(=O)(=O)c4ccc(C)cc4)[C@H](c4ccc(Cl)cc4)C[C@@H]3N2S(=O)(=O)c2ccc(C)cc2)cc1 | inactive
Cc1ccccc1OCc1nc2c3cnn(-c4ccccc4F)c3ncn2n1 | inactive
COc1ccc(C)cc1NC(=O)CSc1nnc2ccc(-c3ccccn3)nn12 | inactive
COC(=O)Cc1nc2c(N)nc(N)nc2[nH]c1=O | inactive
CCCCN(C(=O)/C=C/c1ccco1)c1c(N)n(CC(C)C)c(=O)[nH]c1=O | inactive
CCOc1ccc(N2CC(C(=O)NCCN3C(=O)S/C(=C\c4cccnc4)C3=O)CC2=O)cc1 (stereo not drawn) | inactive
CCOC(=O)C1CCCN(C(=O)CN(c2ccc(OC)cc2)S(=O)(=O)c2c(C)noc2C)C1 (stereo not drawn) | inactive
Cc1ccc(Cn2c(CNC(=O)Cc3cccc(C)c3)nc3cccnc32)cc1 | 13 µM (active)
O=S1(=O)C=C(SCCN2CCCC2)c2ccccc21 | inactive
COC(=O)c1cccc(-n2[nH]nnc2=S)c1 | inactive
CC(C)N1CCc2c(sc(NC(=O)Cc3ccccc3)c2C#N)C1 | inactive

Structure (SMILES) | Potency
COc1cc(OC)c(OC)cc1/C=N/Nc1ncnc2c1[nH]c1ccc(C)cc12 | inactive
O=C1C=C(c2ccnc3cc(Cl)ccc23)C[C@@H](c2ccc3c(c2)OCO3)C1 | 5.8 µM (active)
Cc1cccc(N2CCN(C(=O)c3ccc(Nc4nc5ccccc5n5nnnc45)cc3)CC2)c1C | inactive
Cc1nc2ccccn2c(=O)c1NC(=O)c1ccc(Br)o1 | inactive
O=C(COc1cccnc1[N+](=O)[O-])Nc1ccc(Cl)cc1F | inactive
O=C(c1ccc(=O)oc1)N1CCC(C(O)(c2ccccc2)c2ccccc2)CC1 | inactive
COc1ccc(CNS(=O)(=O)c2ccc(NC(=O)N3CCCCC3)cc2)cc1 | 18.4 µM (active)
CCOc1ccc(C(=O)Nc2ccc(S(=O)(=O)Nc3cc(C)on3)cc2)cc1 | inactive
CCCCn1c(N)c(N(CCC(C)C)C(=O)COC(=O)c2ccc(CC)cc2)c(=O)[nH]c1=O | inactive
CC(=O)N1c2ccc(S(=O)(=O)NCCC(=O)N(C)C3CCCCC3)cc2CC1C (stereo not drawn) | 10.3 µM (active)
CC(CC(=O)Nc1ccc(F)cc1F)S(=O)(=O)c1ccc2c(c1)NC(=O)CO2 (stereo not drawn) | inactive
COc1ccc(C(=O)OCC(=O)c2ccc(C)c(S(=O)(=O)N3CCOCC3)c2)cc1OC | 18.4 µM (active)
O=C(COC(=O)/C=C/c1cccc(Cl)c1)NCc1cccs1 | inactive
N#CC1=C(N)OC2=C(C(=O)CCC2)C1C1CC=CCC1 (stereo not drawn) | inactive
O=C(CNC(=O)COc1ccccc1)NCCc1ccccn1 | inactive
CCn1c(Cc2cccs2)nnc1SCC(=O)c1ccc(C)cc1 | 11.2 µM (active)
Cc1ccc(CC2CC(=O)N(c3cc(C)ccc3C)C2=O)cc1 (stereo not drawn) | inactive
O=C(Nc1cc(Cl)cc(Cl)c1)c1ccc2c(c1)N(Cc1cccc(Cl)c1)C(=O)c1ccccc1S2=O (stereo not drawn) | 3.66 µM (active)
CN(C)S(=O)(=O)c1cccc(NC(=O)COC(=O)c2cc(=O)[nH]c(=O)[nH]2)c1 | inactive
COC(=O)[C@@]1(Cc2ccc(OC)cc2)[C@H]2c3cc(C(=O)N4CCCC4)n(Cc4ccc(OC(F)(F)F)cc4)c3C[C@H]2CN1C(=O)c1ccccc1 | 16.4 µM (active)
O=C(NC1CCN(Cc2ccccc2)CC1)c1c(F)cccc1F | inactive
c1ccc(NCc2cccc3ccccc23)nc1 | inactive
COc1cccc(N2CC(C(=O)Nc3c(C)cccc3C)CC2=O)c1 (stereo not drawn) | inactive
CCC(Sc1nc2n[nH]c(C)c2c(=N)n1-c1ccccc1Cl)C(=O)N(CC)CC (stereo not drawn) | 18.4 µM (active)
CC(C)(C)C1CCC(NC(=O)c2cnn3c2NC(=C2CC2)C=C3C(F)F)CC1 (stereo not drawn) | 10 µM (active)
O=C1C(=O)N(CCCN2CCOCC2)C(c2ccc([N+](=O)[O-])cc2)/C1=C(\O)c1ccc2c(c1)OCCO2 (stereo not drawn) | inactive

Structure (SMILES) | Potency
Cc1ccc(C(O)P(=O)(OC(C)C)c2ccc(N(C)C)cc2)cc1 (stereo not drawn) | inactive
CC(=O)NC(=S)Nc1ccc(NC(=O)c2cccnc2)cc1 | inactive
Oc1cccc(/C=N/Nc2ccc(Cl)nn2)c1O | 0.092 µM (active)
COc1ccc(-c2cc(C(=O)NCc3ccco3)no2)cc1OC | inactive
Cc1nc(C)c(C(=O)N(c2ccc(C)c(C)c2)C(C(=O)NCc2ccco2)c2ccccc2)s1 (stereo not drawn) | inactive
Cc1ccc(N2CCN(C(=O)CCc3c(C)nc4c(c3C)c(=O)n(C)c(=O)n4C)CC2)c(C)c1 | inactive
CN(c1ccccc1)S(=O)(=O)c1ccc2[nH]c(=O)[nH]c2c1 | inactive
C=CCNC(=O)COC(=O)CNC(=O)c1cc(Cl)cc([N+](=O)[O-])c1 | inactive
COC(=O)c1c(NC(=O)c2cc(=O)c3c(C)cc(C)cc3o2)sc2c1CCCC2 | inactive
O=C(/C=C/c1ccccc1)Oc1coc(CSc2ncccn2)cc1=O | inactive
CN(C(=O)CCN1C(=O)/C(=C/c2ccccc2F)SC1=S)C1CCS(=O)(=O)C1 (stereo not drawn) | inactive
CCC1=NN(C(=O)Cc2ccc([N+](=O)[O-])cc2)C(O)(c2ccc(Br)cc2)C1 (stereo not drawn) | inactive
CCN1CCCC1CNC(=O)c1ccc2c(c1)NC(=O)/C(=C\c1ccccc1F)S2 (stereo not drawn) | 18.4 µM (active)
CSC1=NCCN1C(=O)Cc1cccc2ccccc12 | inactive
Cc1ccc(C(=O)OCC(=O)NC(=O)Cc2ccccc2)c(O)c1 | inactive
CN(Cc1ccccc1)C(=O)COc1ccccc1 | inactive
Cn1nccc1CNC(=O)c1ccnn1C | inactive
COc1ccc(OC)c(NC(=O)c2cccc(S(=O)(=O)N3CCN(C(C)=O)CC3)c2)c1 | inactive
CCCNC(=O)C1(C)CCN(Cc2csc(-c3ccc(Cl)cc3)n2)C1 (stereo not drawn) | 23.1 µM (active)
COC(=O)c1c(-c2ccsc2)oc2ccc(-c3cc(OC)c(OC)c(OC)c3)cc12 | 18.4 µM (active)
CCOC(=O)N1CCN(S(=O)(=O)c2ccc(OC)cc2)CC1 | inactive
CC(=O)c1ccc(OC(=O)N2CCOCC2)cc1 | inactive
Cc1cc([N+](=O)[O-])c(=O)[nH]c1C | inactive
O=C(CCNS(=O)(=O)c1ccccc1C(F)(F)F)Nc1ccncc1 | inactive
COc1ccc2c(c1)c1nc3n(c(=O)c1n2CC(=O)Nc1ccccc1)CCS3 | inactive
